In PubChem BioAssay (NCI):
This is part of a sample that, as a whole, favours compounds with a hit. Of some 79,000 tested, about 15% had one in any assay. Active and inactive are the calls of the source. No stated cut-off is given here; in the data, active means growth inhibition above about 70%; inactive means the rest.

Test: NCI Yeast Anticancer Drug Screen. Data for the mlh1 rad18 strain (AID 175)
Conditions: S. cerevisiae mlh1 rad18 strain growth inhibition; at 50.0 µM (retest, dose inferred, filed as 5.0); active compounds read high
Method in brief: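 Steps: expose repair-defective yeast to compound; measure growth; express inhibition against vehicle-treated controls.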

| Structure (SMILES) | growth inhibition |
| --- | --- |
| N#CSC#CCCC#CSC#N | 46% (inactive) |
| c1ccc2c(c1)OCC(CNCCNCC1COc3ccccc3O1)O2 (stereo not given) | 74% (active) |
| CC(C)(C)OC(=O)N[C@H]1CC2(C=C(Cl)C(=O)C(Cl)=C2)OC1=O | 92% (active) |
| c1ccc([P+](c2ccccc2)(c2ccccc2)C2CCCC2)cc1 | 32% (inactive) |
| COc1ccc2nc(-c3ccc(Cl)cc3)[nH]c2c1 | 78% (active) |
| CC[C@H](CC[C@@H](C)C1CC[C@H]2[C@@H]3CCC4=CC(=O)CC[C@]4(C)[C@H]3CC[C@]12C)C(C)C (stereo not given in full) | 83% (active) |
| CCOC(=O)N/N=C/c1ccc(N(C)CCC#N)cc1 | 24% (inactive) |
| CC(Br)C(=O)c1ccc2cc(Cl)c3ccccc3c2c1 (stereo not given) | 99% (active) |
| Cc1ccc(-n2cc(-c3ccc(Cl)cc3)c3c(NN)ncnc32)cc1 | 65% (inactive) |
| O=C1c2ccccc2C(=O)c2c1ccc(C(=O)O)c2-c1ccc2ccccc2c1 | 98% (active) |
